The values below come from PubChem BioAssay AID868 (SRMLSC, 2007).

About 3,500 (1.8%) of roughly 190,000 compounds were called active. The sample holds actives, similar compounds and a random draw of the others, so the mix is not that of the screen. A number with no mark means an inactive call.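 Rule for the calls: active = inhibition above a set limit, 3 SD over mean compound inhibition (cut at about 8.4% in these data); inactive = the rest.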

The inhibition is the drop in the measured response relative to a control, in per cent.

A short description of the test: inhibitors of the yeast RAM network, primary screen, dse1pr::URA3 reporter, 5-FOA selection (AID 868).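 Note: 0% = DMSO-only wells with no growth and 100% = 10 µM 1-NA-PP1 full growth; inhibition rescues growth on 5-FOA so higher OD means more RAM inhibition.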 The note with it: S. cerevisiae dse1pr::URA3 reporter, 5-FOA growth OD615, 2 d; at 50 µM; hits give high values; analog-sensitive cbk1-as2 kinase mutant strain.
With `CCC(C(=O)OCC(=O)Nc1ccc(C(=O)Nc2ccc(OC)cc2)cc1)c1ccccc1` (configuration not stated), the inhibition was 4.72%.

Consider `COC(=O)c1ccc(NCC(=O)c2ccccc2)cc1`, for which the inhibition is 0.14%.

Take `C=CCn1c(-c2ccc(Cl)cc2)ccc(C#N)c1=O`: the inhibition was 10.6% (active).

For `Cn1nc(C(F)(F)F)c(C(=O)Nc2cccc(C(F)(F)F)c2)c1SCc1ccc(Cl)cc1`, the inhibition was 7%.

With `CCCCC(=O)Nc1cc(C)c2c(=O)oc3ccccc3c2n1`, the inhibition is 7.85%.

`CCC1(C)Cc2c(sc3nc(SC)nc(N)c23)CO1` (configuration not stated): the inhibition is 1.97%.

With `N#Cc1ccc(C(=O)Nc2nc(-c3cccs3)c(C(=O)C(F)(F)F)s2)cc1`, the inhibition was 3.01%.

`CCCC(C(=O)n1nc(C)cc1C)C(NS(=O)(=O)c1ccc(C)cc1)c1ccccc1` (configuration not stated): the inhibition was 11.7% (active).

On to `Cc1cc(C)n(-c2ccc3nncn3n2)n1`, for which the inhibition was 1.87%.

As for `CCCCN(C)c1ccc([N+](=O)[O-])cc1`, the inhibition is -1.26%.

As for `CC(NC(=O)COC(=O)C1CCN(S(=O)(=O)c2ccccc2C(F)(F)F)CC1)c1ccccc1` (configuration not stated), the inhibition is 8.48% (active).

Regarding `O=C(O)/C=C/c1cn(Cc2ccccc2)nc1-c1cccs1`, the inhibition is 4%.

Turning to `CCOC(=O)C1=C(C)N=C2c3ccccc3C(=O)C2C1c1ccc(Br)cc1` (configuration not stated), the inhibition was 1.62%.

Consider `Cc1ccc(-c2noc(CN3CCN(Cc4ccccc4)CC3)n2)cc1`, for which the inhibition is 1.83%.

Turning to `O=C(Nc1ccc(Sc2ccc(Br)cc2)cc1)c1ccco1`, the inhibition was 9.42% (active).

`O=c1[nH]c(N2CCN(Cc3ccc4c(c3)OCO4)CC2)nc2c1CCCC2`: the inhibition is 0.84%.

Regarding `CCN(CC)S(=O)(=O)c1ccc(N(C)CCc2ccc(OC)c(OC)c2)nc1`, the inhibition was 1.33%.

Regarding `C=CCOC(=O)C1=C(C)OC(N)=C(C#N)C1c1ccc(F)cc1` (configuration not stated), the inhibition is 1.6%.

Consider `N#C/C(=C1\CCCN1)c1nc(-c2ccccc2)cs1`, for which the inhibition is 3.76%.

Take `O=C(COC(=O)c1ccc(Cl)nc1)NCc1cccs1`: the inhibition was 1%.

Consider `Cc1cc(C)cc(C(=O)N(CCc2ccccc2)C2=CC3CCC(C2)N3C)c1` (configuration not stated), for which the inhibition was 0.13%.

`CN(CC(=O)N1CCN(c2ccccc2)CC1)S(=O)(=O)c1cccs1`: the inhibition is 1.71%.

Regarding `COc1cc(N2C(=O)c3ccccc3C2=O)c(Cl)cc1C(=O)OCC(=O)N1CCOCC1`, the inhibition is 0.61%.

On to `O=C(Cc1cccs1)N/N=C/c1ccc(OCc2ccccc2)cc1`, for which the inhibition was 10.5% (active).

For `CC(C)(C)c1ccc(/C=C/C(=O)NC2CCS(=O)(=O)C2)cc1` (configuration not stated), the inhibition is -1.15%.

`O=C(CSc1nc2ccccc2[nH]1)N/N=C/C=C\c1ccccc1[N+](=O)[O-]`: the inhibition is 0.9%.

As to `COc1cccc(NC(=S)NCc2ccccn2)c1`, the inhibition is 2.63%.

For `COc1ccc(CN(Cc2ccco2)S(=O)(=O)c2ccc(S(=O)(=O)N3CCCC3)cc2)cc1`, the inhibition was 9.77% (active).

Take `CN(C)CCCNC(=S)NCc1ccc(Cl)cc1`: the inhibition was 0.25%.

Regarding `NC1=NC2(CCCCC2)N(c2ccc(F)cc2F)C(N)=N1`, the inhibition was 0.5%.

Consider `CCn1c(=O)cc(O)c2ccccc21`, for which the inhibition is -0.4%.

With `Cc1cccc(NS(=O)(=O)c2ccc(C)c(C(N)=O)c2)c1`, the inhibition is 0.63%.

In the case of `CCCCN1C(=O)c2ccc(C(=O)Nc3ccc(S(=O)(=O)N(C)C)cc3)cc2C1=O`, the inhibition was 3.73%.

Consider `CC1CCN(C2=NC(=O)/C(=C/c3cn[nH]c3-c3ccccc3)S2)CC1`, for which the inhibition was 9.65% (active).

Consider `Cc1ccc(C(=O)c2c(NC(=O)c3ccncc3)sc3c2CCCC3)cc1`, for which the inhibition is 1.55%.

For the compound `Cn1c(=O)n(Cc2ccco2)c(=N)c2c3c(sc21)CCCC3`, the inhibition is 1.37%.

For `Cc1ccc(N=Nc2c(C)[nH]n(-c3ccccc3)c2=O)cc1`, the inhibition was 13.2% (active).

Turning to `Cc1ccc(-c2nn(-c3ccccc3)cc2/C=C/C(=O)Nc2cccc(S(N)(=O)=O)c2)cc1`, the inhibition was 4.87%.

For the compound `CCC(C)(C)NC(=O)/C=C/c1cc(OC)c(OC)c(S(=O)(=O)N2CCc3ccccc32)c1`, the inhibition was 9.06% (active).

In the case of `CCN(CC)c1nc(-c2ccccc2)cc(C(F)(F)F)c1C#N`, the inhibition is 10.8% (active).

Take `O=C(CN1CCN(C/C=C/c2ccccc2)CC1)Nc1ccc(F)cc1F`: the inhibition was 0.69%.

On to `Cn1c(N)c(C(=O)COC(=O)c2ccccc2NCc2ccco2)c(=O)n(C)c1=O`, for which the inhibition is 1.05%.

Turning to `COC(=O)CSc1nc2c(c(C3CC=CCC3)c1C#N)CCC2` (configuration not stated), the inhibition was 8.53% (active).

For the compound `S=c1[nH]nc(/C=C/c2ccccc2)o1`, the inhibition is -1.49%.

Turning to `COc1ccc(C(=O)CSc2nc(C)cc(C)n2)cc1[N+](=O)[O-]`, the inhibition is 4.17%.

As for `CC1Cc2ccccc2N1S(=O)(=O)c1c(N)n(C)c(=O)n(C)c1=O` (configuration not stated), the inhibition is -1.31%.

For `O=C(Nc1cccc(C(F)(F)F)c1)c1cnccn1`, the inhibition was 3.61%.

On to `Cc1ccc(-c2noc(CC(c3ccccc3)c3ccccc3)n2)cc1`, for which the inhibition is 9.59% (active).

Regarding `COC(=O)Cn1c(=NC(=O)c2cc(OC)c(OC)c(OC)c2)sc2cc(OC)ccc21`, the inhibition is 5.03%.

For the compound `CCc1ccc2nc3sc(C(=O)Nc4nnc(CC)s4)c(N)c3cc2c1`, the inhibition is 8.98% (active).

In the case of `CCC(C)(C)c1ccc(Oc2ccc(NC(=O)COC(=O)C3=COCCO3)cc2)cc1`, the inhibition was 12.6% (active).

Regarding `O=C(c1ccc(Cl)c([N+](=O)[O-])c1)N1CCN(c2ccccc2)CC1`, the inhibition was -1.05%.

Regarding `COc1ccc(-n2cnnc2SCC(=O)Nc2cccc([N+](=O)[O-])c2)cc1`, the inhibition was 1.48%.

As to `Cc1ccc(C(=O)NC(=S)Nc2ccccc2C)cc1`, the inhibition is -0.37%.

For `NC(=O)C[n+]1cccc(C(N)=O)c1`, the inhibition was 1.51%.

On to `COc1c(C)cc(C(=O)C2CCCN(S(=O)(=O)c3c(C)noc3C)C2)cc1C` (configuration not stated), for which the inhibition was 5.32%.

For the compound `COc1ccc(-c2nnc(SC(C)C#N)o2)cc1` (configuration not stated), the inhibition was -0.45%.

For `COc1cc(/C=C2/C(=O)ON=C2C)ccc1OCc1ccccc1F`, the inhibition was 11.4% (active).

With `COC(=O)c1ccc(NC(=O)c2ccco2)cc1`, the inhibition is 0.13%.

On to `COc1cc(C(=O)NNC(=O)c2ccc(S(=O)(=O)N3CCCCC3)cc2)cc(OC)c1OC`, for which the inhibition is 3.63%.

`COc1ccc(C)cc1NC(=O)C(Sc1ccccc1)c1ccccc1` (configuration not stated): the inhibition was 12% (active).

In the case of `CC(C)Nc1nnc(SCC(=O)c2c[nH]c3ccccc23)s1`, the inhibition was 0.26%.

On to `CCOC(=O)CSc1nc2c(c(=O)n(C)c(=O)n2C)n1Cc1ccccc1F`, for which the inhibition is 5.16%.

In the case of `COC(=O)c1ccc(C(=O)OC)c(NC(=S)N2CCN(c3cc(Cl)ccc3C)CC2)c1`, the inhibition is 3.51%.

Turning to `O=C(O)CCC(=O)N(Cc1ccco1)c1nc(-c2ccccc2)cs1`, the inhibition was 3.13%.

Regarding `COc1ccc(OCC(=O)Nc2ccc(N3CCC(C)CC3)cc2)cc1`, the inhibition is -0.73%.

Regarding `CC1CCCC(C)N1/N=C/c1ccccc1OC(F)F` (configuration not stated), the inhibition was -0.37%.

Turning to `O=C(CCS(=O)(=O)Cc1ccccc1)Nc1ccc2c(c1)OCCO2`, the inhibition is 3.16%.

For the compound `Cc1ccsc1C1C(C#N)=C(N)OC2=C1C(=O)CC(C)C2` (configuration not stated), the inhibition was 2.12%.

`CCOC(=O)c1sc(/N=C/C2=C(O)CC(C)(C)CC2=O)c(C(=O)OCC)c1C`: the inhibition is 4.52%.

As for `COc1ccccc1Cc1nc(-c2ccc(C)cc2)no1`, the inhibition is 0%.

For the compound `COc1cc(NC(=O)COC(=O)CSc2ccc3ccccc3c2)c(C)cc1[N+](=O)[O-]`, the inhibition is 2.2%.

For `CCOC(=O)c1c(NC(=O)CCC(=O)NCc2ccco2)sc2c1CCCC2`, the inhibition was 9.97% (active).

Take `COc1ccc(C2OCC3(CO2)SC(=O)NC3=O)cc1OC` (configuration not stated): the inhibition was 0.64%.

In the case of `O=C1/C(=C/c2cccs2)CCc2ccccc21`, the inhibition was -0.39%.

Take `Nc1nc(SCc2ccccc2Cl)n[nH]1`: the inhibition was 2.44%.

For `O=c1oc(/C=C/c2ccccc2)nc2ccccc12`, the inhibition was 1.38%.

For `COCCCNC(=S)NNC(=O)C(O)(c1ccccc1)c1ccccc1`, the inhibition was 1.35%.

For the compound `Cc1cc(/C=C2/C(=N)N3C(=NC2=O)SN=C3S(C)(=O)=O)c(C)n1-c1ccccc1`, the inhibition was 4.35%.

Turning to `O=C(CCN1C(=O)/C(=C/c2cccs2)SC1=S)NNC(=O)c1cccc(O)c1`, the inhibition is 9.69% (active).

As to `O=C(c1cc2c(s1)CCC2)N1CCN(c2ccccc2)CC1`, the inhibition was 4.37%.

In the case of `O=C(NCc1ccco1)c1nc(-c2ccccc2)n(-c2ccccc2)n1`, the inhibition is 0.66%.

In the case of `CCOc1ccc(C(=O)Nc2cc(OC)ccc2OC)cc1`, the inhibition was 0.11%.

For `CCOc1ccc(CN(Cc2ccco2)S(=O)(=O)c2ccc(-n3cnnn3)c(OC)c2)cc1`, the inhibition was 6.13%.

With `COc1ccc(-c2nnc(SCc3cccnc3)o2)cc1`, the inhibition was 0.36%.

For the compound `Cc1cc(C)c(C(N)=O)c(Cl)n1`, the inhibition was -0.5%.

Consider `CCSc1nc(C)nc2c1oc1ccccc12`, for which the inhibition is 3.79%.

Take `CC(C)Cc1nn2c(=O)cc(O)nc2s1`: the inhibition was 1.5%.

Turning to `O=C(COC(=O)CC1CC2CCC1C2)NC(=O)NC1CCCC1` (configuration not stated), the inhibition was 0.76%.

Turning to `O=C(CN1CCN(c2nc(-c3ccccc3)cs2)CC1)NCc1ccc2c(c1)OCO2`, the inhibition is 0.34%.

Regarding `CC1Cc2ccccc2N1C(=O)c1cc2sccc2n1Cc1ccccc1` (configuration not stated), the inhibition is 2.9%.

Turning to `CCCCC(C(=O)OCC(=O)c1ccc(OC)cc1)N1C(=O)c2ccccc2C1=O` (configuration not stated), the inhibition was 12.2% (active).

On to `CN(C)S(=O)(=O)c1cccc(NC(=O)COC(=O)/C=C/c2cccs2)c1`, for which the inhibition was 0.87%.

For `Cc1ccc(CN2CCN(Cc3cn(C)nc3-c3ccccc3)CC2CCO)o1` (configuration not stated), the inhibition is 0.52%.

Regarding `O=C(NC1CC1)c1ccc(-c2ccccc2)cc1`, the inhibition was 1.25%.

As to `O=C(NC(=S)Nc1ccc(S(=O)(=O)Nc2ncccn2)cc1)c1cccc(Br)c1`, the inhibition is 6.97%.

Consider `O=C(Nc1ccc(N2CCN(C(=O)c3cccs3)CC2)cc1)c1cccnc1Cl`, for which the inhibition was 0.88%.

With `O=C(/C=C/c1ccc(Cl)cc1)Nc1ccc(S(=O)(=O)Nc2ncccn2)cc1`, the inhibition is 8.46% (active).

With `COC(=O)CCSc1cc([N+](=O)[O-])cc2c1c(C1OCCS1)nn2-c1ccccc1` (configuration not stated), the inhibition is 17.6% (active).

`CN1C(=O)/C(=N/OC(=O)c2ccccc2Br)c2ccccc21`: the inhibition is 4.91%.

`COc1cc(-c2nc(-c3ccncc3)no2)cc(OC)c1OC`: the inhibition is 1.83%.

Turning to `CCOC(=O)c1sc2nc(CSCC(=O)OCc3ccc(C(=O)OC)o3)[nH]c(=O)c2c1C`, the inhibition was 12.6% (active).

`COc1ccc(F)c(-c2nc(CN3CCC(c4ccccc4)CC3)c(C)o2)c1`: the inhibition was 1.5%.

With `Cc1ccccc1NS(=O)(=O)CCCCC(Cl)(Cl)Cl`, the inhibition is 1.86%.

As for `COc1ccc(OC)c(/C=C/C(=O)OCC(=O)Nc2ccc3c(c2)OCCO3)c1`, the inhibition was 7.42%.

`O=C(N/N=C/c1ccc(OCc2ccccc2)cc1)c1ccc(O)cc1`: the inhibition was 1.57%.

Turning to `C/C(=N\NC(=O)NC1CCCCC1)c1ccc(OC(F)F)cc1OC(F)F`, the inhibition was 0.62%.

As for `O=C(Nc1ccccc1C(=O)N1CCCCCC1)c1ccccc1Cl`, the inhibition was -0.13%.

For `C=CCn1c(CCc2ccc(OC(C)C)cc2)n[nH]c1=S`, the inhibition was -0.6%.

Take `CCCNC(=O)c1c(Cl)cnn1-c1ccc(C)cc1`: the inhibition is -1.52%.

On to `CCNC(=O)CC1C(=O)N(c2ccc(F)cc2)C(=O)N1Cc1cccs1` (configuration not stated), for which the inhibition was 0.28%.

In the case of `CCN(CC)Cc1nc2sc(C)c(C)c2c(=O)[nH]1`, the inhibition is 2.28%.
